Reference: PubChem BioAssay AID463254 (National Center for Advancing Translational Sciences (NCATS), 2010)
Hit rate of the full screen: of about 330,000 compounds, about 40 (0.01%) were called active. Calls follow the shape of the dose curve; as a rule, active = well fitted inhibition curve with a large enough effect; inconclusive = small, poorly fitted or top-dose-only effect, or effect the other way; inactive = flat fitted curve, though single readings scatter. The sample as a whole holds a higher share of actives than the screen did.

Target: Ubiquitin carboxyl-terminal hydrolase 2 (Homo sapiens) (UniProt O75604)
Assay: qHTS Assay for Inhibitors of Ubiquitin-specific Protease USP2a Using CHOP2 as the Reporter
Conditions: USP2 core, Ub-CHOP2 coupled fluorogenic reporter, 485/531; series mostly up to 38.3 µM; activity change, negative = inhibition: at the top concentration
From the text: NIH Molecular Libraries Screening Centers Network [MLSCN] NIH Chemical Genomics Center [NCGC] MLSCN Grant: XO1-MH079852-01 PI Name: Nicholson, Ben. Progenra Inc, Malvern, PA NCGC Assay Overview: Homeostasis of cellular proteins is maintained through a combination of synthesis and degradation. The pathway that accounts for the majority of protein degradation is the ubiquitin-proteasomal pathway. Ubiquitin (Ub) is highly conserved in all cells and the generation of a multi-Ub chain typically targets proteins for degradation by the proteasome. However, ubiquitination is highly reversible and dynamic. Deubiquitination, the reverse process, is catalyzed through the action of enzymes referred to as isopeptidases or deubiquitinating enzymes (DUBs). This group of enzymes is collectively responsible for maintaining adequate pools of free ubiquitin and regulating the ubiquitination status of cellular proteins. The class of DUBs referred to as the ubiquitin-specific proteases (USP) family functions endoproteolytically to cleave Ub chains from a wide range of protein substrates. USP2a deubiquitinates fatty acid synthase (FASN) which has recently been identified as an emerging oncology target. To identify inhibitors of USP2a a cell-free assay was employed. […] The reporter enzyme chosen is an enterokinase called CHOP2, which is activated when the Ub is cleaved by USP2. The free and now activated reporter can subsequently act on its reporter substrate. Thus, this coupled assay gives a fluorescent read-out at excitation/emission wavelengths of 485/531. The assay was developed by Progenra, Inc. and has been licensed for sale by LifeSensors, Inc. as Ub-CHOP2-Reporter-Kit (#PR1101).
NCGC Assay Protocol Summary: The assay buffer, prepared fresh at the day of the assay, contains 20mM Tris-HCl pH 8.0, 2mM CaCl2, 2mM beta-Mercaptoethanol, 0.05% CHAPS. 3ul of 20nM (10nM final) USP2 core, which is stored on ice, is dispensed into a medium-binding black solid Kalypsys 1,536 well plate using the Kalypsys dispenser. The assay plate is then pinned with 23nL compound with the Kalypsys pintool in columns 5-48. The controls are pinned as follows: column 1 two-fold dilutions of 2M NEM in duplicate; column 2 2M NEM (final concentration 38.2mM); column 3&4 DMSO. The assay plate is incubated at RT for 30min. Subsequently, 1.5uL of 100nM (25nM final) Ub-CHOP2 and 1.5uL of 100nM (25nM final) Reporter Substrate (both stored on ice and protected from light) were dispensed into the plate using the Kalypsys dispenser. Plates were read after 60min RT incubation on a ViewLux (Perkin Elmer) plate reader using the following wavelengths Ex 485nm /Em 531nm. Data were normalized to the to AC100 inhibition (NEM). Concentration-response curves were fitted to the normalized data and the concentration-response curves were then classified based on curve quality (r2), response magnitude and degree of measured activity. The time zero reading was used to flag fluorescence artifacts. Keywords: ubiquitination, deubiquitination, proteases, profluorescent, MLSMR, MLPCN, NIH Roadmap, qHTS, NCGC

Sequence of Ubiquitin carboxyl-terminal hydrolase 2 (Homo sapiens) (O75604 whole entry, looked up): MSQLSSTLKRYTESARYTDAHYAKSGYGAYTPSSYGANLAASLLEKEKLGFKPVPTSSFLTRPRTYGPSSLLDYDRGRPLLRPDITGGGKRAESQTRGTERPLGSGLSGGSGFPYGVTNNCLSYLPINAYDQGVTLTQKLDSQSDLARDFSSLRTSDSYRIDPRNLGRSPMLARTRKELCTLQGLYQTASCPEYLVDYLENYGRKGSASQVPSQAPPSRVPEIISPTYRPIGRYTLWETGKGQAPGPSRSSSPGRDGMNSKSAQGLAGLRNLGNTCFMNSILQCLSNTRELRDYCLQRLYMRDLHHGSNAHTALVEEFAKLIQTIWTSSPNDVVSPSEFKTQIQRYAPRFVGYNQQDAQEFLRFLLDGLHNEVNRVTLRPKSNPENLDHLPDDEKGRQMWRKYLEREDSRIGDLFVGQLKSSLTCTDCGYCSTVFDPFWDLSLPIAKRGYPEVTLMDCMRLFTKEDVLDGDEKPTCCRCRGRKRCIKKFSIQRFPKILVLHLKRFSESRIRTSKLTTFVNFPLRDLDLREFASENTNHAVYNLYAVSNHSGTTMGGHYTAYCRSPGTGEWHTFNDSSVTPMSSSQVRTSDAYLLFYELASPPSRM

Activity change, negative = inhibition, inactive:
CCOC(=O)C1(CCOc2ccccc2)CCN(Cc2ccc(C#CCCO)cc2)CC1 -5.93%
COc1ccc(C(c2nnnn2C2CCCCC2)N2CCN(c3ccccc3F)CC2)cc1 (stereo not drawn) -0.313%
CCOCCOCCC(C(=O)O)P(=O)(c1ccccc1)c1ccccc1 (stereo not drawn) 3.9%
CC(c1ccco1)N(C(=O)Nc1ccccc1)C1CCCCC1 (stereo not drawn) 8.49%
CCOC(=O)N1CCN(S(=O)(=O)c2ccc3c(c2)C(C)C(=O)N3)CC1 (stereo not drawn) -0.965%
Cc1ccc(NC(=O)CCC(=O)c2ccc(Br)cc2)cc1 2.53%
O=C(CSc1ncnc2c1oc1ccccc12)NC1CCCC1 0.138%
CC1O[C@H](OC2C(COC3OC(CO)C(O)[C@H](O)C3O)OC(OC3CC[C@]4(C)C(CC[C@@]5(C)[C@@H]4C=C[C@]46OC[C@@]7(CCC(C)(C)C[C@H]74)C(O)C[C@@]56C)C3(C)C)C(O)C2O)C(O)C(O)C1O (stereo partly drawn) 10.1%
Cn1c(CC(=O)NNC(=O)c2ccccc2F)nc2ccccc21 2.01%
CC(C)N1C(=O)N(c2ccccc2)C(C)(O)CC1(C)C (stereo not drawn) -5.46%
O=C(NC(=S)Nc1cccc(-c2ccc(CO)o2)c1)c1cccs1 -0.762%
COc1cccc(/C=C(/CC(=O)Nc2ccc(N3CCOCC3)cc2)c2nc3ccccc3s2)c1 0.762%
CSc1ncc(C(=O)Nc2ccc(C)cc2C)c(C)n1 1.33%
COc1ccc(CS(=O)/C(Cl)=C(/Cl)C(=O)Nc2ccc(OC)nc2)cc1 (stereo not drawn) 0.612%
Cc1ccc(C2NC(C(=O)O)CS2)cc1 (stereo not drawn) -0.252%
CCN(CC(=O)Nc1ccc(NC(C)=O)cc1)C(=O)C1CC(=O)N(Cc2ccc(C)cc2)C1 (stereo not drawn) 1.17%
C[C@@H]1C[C@@H]2O[C@H]2/C=C\C=C\C(=O)Cc2c(Cl)c(O)cc(O)c2C(=O)O1 1.29%
C#CCOCCOCCOCCNc1nc(N2CCN(C(=O)C([C@@H](C)O)n3cc([C@@H](N)CCCCN)nn3)CC2)nc(N2CCN(C(=O)[C@H](CCCCN)n3cc(CN)nn3)CC2)n1 (stereo partly drawn) 3.74%
O=C(CC1SC(=Nc2ccccc2)N(Cc2ccccn2)C1=O)Nc1cccc(Cl)c1 (stereo not drawn) -5.62%
C/C(=N\NC(=O)NC1CCCCC1)c1ccc(OC(F)F)cc1OC(F)F -1.05%
CC(C)(C)[Si](OCC[C@@H]1C[C@@]1(C)[C@@H](NP(=O)(c1ccccc1)c1ccccc1)c1ccccc1)(c1ccccc1)c1ccccc1 3.45%
CCC(C)c1ccc(NC(=S)NCc2ccccn2)cc1 (stereo not drawn) 0.409%
Cc1ccc(CNC(=O)Cn2c(=O)c3sccc3n(Cc3cccc([N+](=O)[O-])c3)c2=O)cc1 -0.534%
[O-][n+]1c2c(nn1-c1ccc(Cl)c(Cl)c1)-c1nonc1CC2 -1.77%
Cc1ccc(S(=O)(=O)CC(=O)Nc2sc(C)c(C)c2C(N)=O)cc1 -0.595%
CCOC(=O)c1c(NC(=O)CCCN2CCOCC2)sc2c1CC(C)(C)OC2 -0.479%
CCOC(=O)C(CC)/C(C)=N\NC(=O)c1cccc(C)c1 (stereo not drawn) -1.07%
COc1ccc2nc(NC3=NCN(CC4CCCO4)CN3)nc(C)c2c1 (stereo not drawn) 2.18%
